# Experimental data: PubChem BioAssay AID1979 (Broad Institute, 2009)
# Screen size: about 300,000 compounds; about 1,700 (0.57%) were called active. Roughly 2% stayed inconclusive and do not appear here.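 Rule for the calls: active = growth inhibition above about 58% in most replicates (limit read from the data, passing the limit was not always enough); inconclusive = exactly half the replicates above a set limit; inactive = most replicates below a set limit.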 What follows is part of a selection rich in actives, with near analogues and random picks from the rest.
# Assay: Candida growth reduction under fluconazole – CaCi-2 strain, Alamar Blue fluorescence, primary screen (AID 1979);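 note: all wells also contain fluconazole at 8 µg/ml as a sub-toxic cotreatment; 0% = median of DMSO wells and 100% = median of geldanamycin control wells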
# Details: C. albicans CaCi-2 (fluconazole-resistant clinical isolate) + fluconazole, 48 h, active compounds read high, concentration not given here
row,Compound,growth inhibition
1,Cc1cccc(-n2c(O)c(/C=N/N3CCOCC3)c(=O)[nH]c2=S)c1,12.2% (inactive)
2,C=CCN1C(=O)NC(=O)/C(=C/c2ccc(OCC(=O)Nc3ccc(C)cc3)cc2)C1=O,-16.2% (inactive)
3,COc1ccccc1NC(=O)N1C[C@@H]2C[C@@H](C1)c1cccc(=O)n1C2,7.25% (inactive)
4,COc1ccc(S(=O)(=O)NCc2ccc(C(=O)N3CCC4(CC3)OCCO4)cc2)cc1,-9.32% (inactive)
5,CC1=C(C(=O)Nc2ccccc2)SCCO1,0.0228% (inactive)
6,Cc1nn(-c2ccccc2)c(C)c1NC(=O)COC(=O)Cc1ccccc1,-2.49% (inactive)
7,COc1ccccc1C1=NCc2nnc(CSC)n2-c2ccc(Cl)cc21,2.88% (inactive)
8,C/C(=N/O)c1ccc2ccc3ccccc3c2c1,-4.17% (inactive)
9,Cc1cc2ccccn2c1C(C[N+](=O)[O-])c1c(F)cccc1Cl (stereo not given),88.5% (active)
10,Cc1cccc(-n2c(O)c(C=NC34CN5CN(CN(C5)C3)C4)c(=O)[nH]c2=O)c1,-4% (inactive)
11,O=C(Cc1ccccc1)N1CCN(C2CCCCCC2)CC1,-12% (inactive)
12,Cc1cccc(-n2c(O)c(C=Nc3ccccc3N)c(=O)[nH]c2=O)c1,103% (active)
13,CC(C)(C)c1ccc(OC(=O)N2CCCCC2)cc1,11.1% (inactive)
14,CNCC(O)c1cc(F)c(OCc2ccccc2)c(OCc2ccccc2)c1F (stereo not given),-32.5% (inactive)
15,CC1=CC(=Cc2sc3ccccc3[n+]2C)C=C(C)O1,103% (active)
